Assay results from PubChem BioAssay AID1159580 (chemical genetic matrix, 2015).
“And” between values parts separate entries of the source, which are not always exact repeats. Equal values may be shown once. Screen size: about 5,500 compounds; about 2,000 (36%) were called active. Roughly 18% stayed inconclusive and do not appear here. Rule as the data show it: active = normalized growth mostly below about 0.91 (no sharp cut-off); inconclusive = no clear call, values can overlap the other calls; inactive = mostly above about 0.92. Some of the results follow.

Test: chemical genetic growth profiling, strain panel (AID 1159580);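 also: tested at 20 µM; growth read once vehicle control cultures reached saturation at 30 °C; 1 = growth at the plate median or of vehicle wells; lower values mean less growth of the strain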
Conditions: S. cerevisiae deletion strains, growth OD

Measured: normalized growth

CN[C@H](CC(=O)O)C(=O)O
inactive: locus YAL013W, strain DEP1, stronger effect = lower value 0.983 | locus YAL021C, strain ccr4, stronger effect = lower value 0.988 | locus YAL026C, strain drs2, stronger effect = lower value 1.02 | locus YAL030W, strain snc1, stronger effect = lower value 1.01 | locus YBL061C, strain skt5, stronger effect = lower value 1.02 | locus YBR009C, strain hhf1, stronger effect = lower value 1.01 | locus YBR021W, strain FUR4, stronger effect = lower value 1.02 | locus YBR023C, strain chs3, stronger effect = lower value 1.03 | locus YBR171W, strain sec66, stronger effect = lower value 1.01 | locus YBR229C, strain ROT2, stronger effect = lower value 0.998 | locus YBR231C, strain swc5, stronger effect = lower value 1.02 | locus YBR279W, strain paf1, stronger effect = lower value 1.01 | locus YCL011C, strain gbp2, stronger effect = lower value 1.03 | locus YCL016C, strain dcc1, stronger effect = lower value 1.02 | locus YCL029C, strain bik1, stronger effect = lower value 0.985 | locus YCL061C, strain MRC1, stronger effect = lower value 1 | locus YCL069W, strain vba3, stronger effect = lower value 1.01 | locus YCR088W, strain abp1, stronger effect = lower value 1.02 | locus YDL005C, strain med2, stronger effect = lower value 1.03 | locus YDL035C, strain GPR1, stronger effect = lower value 0.989 | locus YDL040C, strain nat1, stronger effect = lower value 1.02 | locus YDL074C, strain BRE1, stronger effect = lower value 1.04 | locus YDL101C, strain DUN1, stronger effect = lower value 0.995 | locus YDL134C, strain PPH21, stronger effect = lower value 0.987 | locus YDL185W, strain tfp1, stronger effect = lower value 0.968 | locus YDL192W, strain arf1, stronger effect = lower value 0.967 | locus YDR001C, strain nth1, stronger effect = lower value 1.03 | locus YDR069C, strain doa4, stronger effect = lower value 1.02 | locus YDR101C, strain arx1, stronger effect = lower value 1.03 | locus YDR137W, strain rgp1, stronger effect = lower value 0.967 | locus YDR159W, strain sac3, stronger effect = lower value 1.03 | locus YDR162C, strain NBP2, stronger effect = lower value 0.964 | locus YDR195W, strain ref2 1.05 | locus YDR297W, strain sur2, stronger effect = lower value 1.02 | locus YDR318W, strain mcm21, stronger effect = lower value 0.98 | locus YDR334W, strain swr1, stronger effect = lower value 1.01 | locus YDR335W, strain msn5, stronger effect = lower value 1.01 | locus YDR388W, stronger effect = lower value 0.972 | locus YDR392W, strain spt3, stronger effect = lower value 0.969 | locus YDR502C, strain sam2, stronger effect = lower value 0.989 | locus YEL003W, strain gim4, stronger effect = lower value 1.01 | locus YEL037C, strain rad23, stronger effect = lower value 1.02 | locus YEL061C, strain CIN8 (second series), stronger effect = lower value 1.03 | locus YEL061C, strain CIN8, stronger effect = lower value 0.994 | locus YER015W, strain faa2, stronger effect = lower value 1.02 | locus YER016W, strain bim1, stronger effect = lower value 1.02 | locus YER110C, stronger effect = lower value 0.945 | locus YER111C, strain swi4, stronger effect = lower value 1.02 | locus YER155C, strain BEM2 (second series), stronger effect = lower value 1.06 | locus YER155C, strain BEM2, stronger effect = lower value 1 | locus YER167W, strain BCK2, stronger effect = lower value 0.998 | locus YFR010W, strain ubp6, stronger effect = lower value 1.03 | locus YGL078C, strain dbp3, stronger effect = lower value 0.975 | locus YGL086W, strain mad1, stronger effect = lower value 1.02 | locus YGL167C, strain pmr1, stronger effect = lower value 1.01 | locus YGL173C, strain kem1, stronger effect = lower value 1.01 | locus YGL227W, strain vid30, stronger effect = lower value 1.03 | locus YGL240W, strain doc1, stronger effect = lower value 1.04 | locus YGL248W, strain PDE1, stronger effect = lower value 0.996 | locus YGL253W, strain hxk2, stronger effect = lower value 1.02 | locus YGR135W, strain pre9, stronger effect = lower value 0.923 | locus YGR252W, strain gcn5, stronger effect = lower value 0.979 | locus YHR013C, strain ard1, stronger effect = lower value 1.04 | locus YHR027C, strain rpn1, stronger effect = lower value 1.02 | locus YHR030C, strain SLT2, stronger effect = lower value 0.991 and 1.03 | locus YHR079C, strain IRE1 (second series), stronger effect = lower value 0.992 | locus YHR079C, strain IRE1, stronger effect = lower value 1.04 | locus YHR094C, strain hxt1, stronger effect = lower value 0.981 | locus YHR129C, strain ARP1, stronger effect = lower value 0.995 | locus YHR142W, strain chs7, stronger effect = lower value 1.03 | locus YHR200W, strain rpn10, stronger effect = lower value 0.98 | locus YIL066C, strain RNR3, stronger effect = lower value 1 | locus YIL073C, strain SPO22, stronger effect = lower value 0.913 | locus YIL125W, strain kgd1, stronger effect = lower value 1 | locus YIR030C, strain dcg1, stronger effect = lower value 0.983 | locus YJL092W, strain hpr5, stronger effect = lower value 1.01 | locus YJL095W, strain BCK1 (second series), stronger effect = lower value 1.02 | locus YJL095W, strain BCK1, stronger effect = lower value 1.01 and 1.06 | locus YJL115W, strain asf1, stronger effect = lower value 1.03 | locus YJL129C, strain trk1, stronger effect = lower value 1.09 | locus YJL134W, strain LCB3, stronger effect = lower value 0.993 | locus YJL154C, strain vps35, stronger effect = lower value 1.02 | locus YJL164C, strain tpk1, stronger effect = lower value 0.998 | locus YJL166W, strain qcr8, stronger effect = lower value 1.03 | locus YJL168C, strain set2, stronger effect = lower value 0.98 | locus YJL187C, strain SWE1 (second series), stronger effect = lower value 1 | locus YJL187C, strain SWE1, stronger effect = lower value 1.01 | locus YJR043C, strain POL32, stronger effect = lower value 1
